Where “and” joins values, the source holds several entries; their conditions need not be identical. Equal values may be shown once. A number with no mark means an inactive call. Inconclusive results are not listed. Where a call stands in place of a potency, no number is given. Calls of active or inactive are those of the source. Unless noted, calls follow the shape of the dose curve; as a rule, active = well fitted curve in the direction sought with a large enough effect; inconclusive = small, poorly fitted or top-dose-only effect, or another doubt; inactive = no such curve, though single readings can be large; an effect the other way counts as inactive or inconclusive. Bridge positions count the residues as written; N and C are the ends. Square brackets hold non-standard residues; d marks the D form. Peptide text beside a SMILES is read from it. * marks the point of attachment. Octanoyl(6-Me) = CCC(C)CCCCC(=O)*; Dab = NCC[CH](N)C(=O)O
Experiments:
[1] = Cell Viability - Renal Proximal Tubule (AID 545); settings: renal proximal tubule cells viability, primary cells of rat origin; at 91.7 µM (top of the series);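 also: cells exposed to compound for 40 hours; nearly all actives have a fitted effect of over 40% in size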
Summary of the method: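 Cytotoxicity is scored as a concentration-dependent drop in cellular ATP in primary rat renal proximal tubule cells exposed for 40 hr. AC50 derives from Hill modelling.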

[2] = biological target: Cytochrome P450 1A2 (Homo sapiens) (UniProt P05177); test: p450-cyp1a2 (AID 410; calls by dose curve; also: potency is read from the fitted curve at half-maximal effect)
Summary of the method: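 20nM CYP1A2, 100uM Luciferin-ME (=Km), 100mM KPO4; cpd 10 min RT; +NADPH regen, 60 min RT; stop/detect 20 min; luminescence. Normalized to furafylline 57 uM = full inhibition.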

[3] = biological target: Glucocorticoid receptor (Homo sapiens) (UniProt P04150); test: GR-GFP Redistribution (AID 450;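 active = compounds whose dose series gives a full or clear partial fitted curve of increased nuclear translocation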; also: potency is read from the fitted curve at half-maximal effect); settings: U2OS GR-GFP nuclear translocation, laser cytometry, 2 h
[4] = biological target: Cytochrome P450 2D6 (Homo sapiens) (UniProt P10635); test: qHTS Assay for Inhibitors and Substrates of Cytochrome P450 2D6 (AID 891); also: nearly all actives have a fitted effect of over 60% in size; also: potency is read from the fitted curve at half-maximal effect;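 as to activity change, negative = inhibition: luciferin methyl ether substrate demethylated by CYP2D6 with NADPH regeneration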
Summary of the method: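 Luminescent read-out of luciferin formed by 5 nM human CYP2D6 demethylating 30 uM Luciferin-ME EGE (Km level) over 60 min at room temperature after NADPH regeneration addition. Data normalized to full inhibition by 1.43 uM quinidine.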

[5] = biological target: DNA dC->dU-editing enzyme APOBEC-3G (Homo sapiens) (UniProt Q9HC16); test: qHTS for inhibitors of Vif-A3G interactions: Validation (AID 588379)
Summary of the method: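 Yellow fluorescence (Ex 488, Em 500-530) of Vif-coexpressing HeLa A3G-eYFP cells, scanned by Acumen cytometer, reports blocked A3G degradation. Cells plated at 700/well overnight at 37 deg C before compound addition, then a further overnight compound incubation at 37 deg C.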

[6] = biological target: Retinoic acid receptor RXR-alpha (Homo sapiens) (UniProt P19793); test: qHTS assay for small molecule antagonists of retinoid X receptor alpha signaling (AID 588546; active = well fitted inhibition curve with a large enough effect in the signal ratio, with a control signal flat, not every such curve was filed as active; the % refers to the signal ratio;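 also: cells stimulated with 9-cis-retinoic acid as agonist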); settings: HEK293T RXRa-UAS-bla, beta-lactamase ratio, antagonist mode
Summary of the method: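 Beta-lactamase reporter inhibition, read as CCF4 fluorescence ratio (ex 405, em 460/530 nm) after 2 h at RT. HEK293T UAS-bla cells, 2500/well, were stimulated with 9-cis-RA at 500 or 100 nM final alongside test compound for 18 h at 37 C.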

[7] = Cell Viability - LYMP2-004 (AID 966);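 also: cells exposed to compound for 24 h; nearly all actives have a fitted effect of over 65% in size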
Summary of the method: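 Luminescent ATP read-out (CellTiter-Glo, 30 min RT) after 24 hr compound exposure at 37 C; 2500 lymphoblastoid cells/well, complete medium. Decrease in ATP = cytotoxicity; AC50 from standard Hill model.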

[8] = Cell Viability - LYMP2-023 (AID 975);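 also: cellular ATP measured by luciferase luminescence as viability proxy; cells exposed to compound for 24 hours at 37 °C; nearly all actives have a fitted effect of over 55% in size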
Summary of the method: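 CellTiter-Glo luminescence after 30 min at room temperature; decrease in intracellular ATP reflects toxicity. Cells: human lymphoblastoid line, 2500/well, 24 hr compound exposure at 37 C. AC50 fitted to standard Hill equation from concentration-response.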

[9] = Cell Viability - LYMP2-006 (AID 978);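 also: cells exposed to compound for 24 hours; nearly all actives have a fitted effect of over 60% in size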; also: potency is read from the fitted curve at half-maximal effect
Summary of the method: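 Concentration-dependent loss of intracellular ATP in a human lymphoblastoid line after 24 hr treatment at 37 C was measured by CellTiter-Glo luminescence, with AC50 values obtained from standard Hill-equation modelling.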

[10] = Cell Viability - LYMP2-012 (AID 982);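 also: cellular ATP by luciferase luminescence where a drop means cytotoxicity; cells exposed to compound for one day before reading; nearly all actives have a fitted effect of over 55% in size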
[11] = biological target: Bile acid receptor (Homo sapiens) (UniProt Q96RI1); test: qHTS assay for small molecule antagonists of farnesoid X receptor signaling (AID 588526; calls by dose curve)
Summary of the method: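 Antagonist mode: titrated compounds tested against chenodeoxycholic acid stimulation (normalized to 50 uM CDCA and DMSO) in GeneBLAzer HEK293T cells for 16 h. Beta-lactamase read by CCF4 fluorescence; IC50 from Hill fits.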

[12] = Confirmation and Secondary Assay for Modulators of Hemoglobin Beta Chain Splicing at IVS2 654 locus (AID 910);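 also: HeLa cells stably carrying EGFP split by mutant beta-globin IVS2-654 intron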;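 also: potency is read from the fitted curve at half-maximal effect; potency of activators that raise GFP signal by restoring correct splicing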
Summary of the method: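 HeLa cells stably expressing EGFP interrupted by β-globin IVS2-654 intron, seeded overnight in Opti-MEM/2% FCS, then treated 2 days at 37 °C. Restored splicing read as total peak GFP intensity per well by laser scanning cytometry (488 nm excitation, 500–520 nm emission); 500 nM antisense PNA as control.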

[13] = Confirmation and Secondary Assay for Modulators of Hemoglobin Beta Chain Splicing at IVS2 705 locus (AID 930);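 also: GFP fluorescence per well restored by corrected splicing of the IVS2-705 intron in EGFP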; also: potency is read from the fitted curve at half-maximal effect;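 as to activation: HeLa cells stably expressing the EGFP-705 splicing reporter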
Summary of the method: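 First, HeLa EGFP-705 cells are seeded at 500/well in Optimem with 2% FCS and left overnight. Next, compound or DMSO is added for 2 days. Finally wells are laser-scanned and total peak GFP intensity scored.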

[14] = qHTS Assay for Identifying Gametocytocidal Compounds (AID 743244); also: potency is read from the fitted curve at half-maximal effect;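 as to max response: actives lower the fluorescent signal which means gametocytes are killed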; settings: P. falciparum 3D7 stage III-V gametocytes, alamarBlue, 72 h; max response: stronger effect = lower value
Summary of the method: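 In this qHTS viability screen, late-stage 3D7 gametocytes are incubated with compound for 72 h, then with alamarBlue for 24 h; reduced resorufin fluorescence marks killing.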

[15] = Cell Viability - LYMP2-003 (AID 965);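 also: cells exposed to compounds for 24 h before reading; nearly all actives have a fitted effect of over 50% in size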
Summary of the method: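 Acute cytotoxicity is scored as a concentration-dependent drop in intracellular ATP, measured by luciferase luminescence in human lymphoblastoid cells treated for 24 hours at 37 C. AC50 values derive from Hill-equation modelling.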

[16] = qHTS assay to identify small molecules that stimulate interleukin-8 (IL-8) secretion (AID 651758; active = well fitted activation curve with a large enough effect in the signal ratio; the % refers to the signal ratio; also: potency is read from the fitted curve at half-maximal effect)
Summary of the method: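 Compounds are added to THP-1 cells (2000 per well) and left 16 hrs at 37 C. A labeled anti-IL-8 antibody pair is then added, and IL-8 secretion is measured by time-resolved FRET after 1-3 hrs at room temperature.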

[17] = Cellular Toxicity (caspase-3) SK-N-SH (AID 661);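 also: cells exposed to compound for 16 hours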
Summary of the method: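 Luminescent Caspase-Glo 3/7 read-out after 16 hr compound exposure of SK-N-SH neuroblastoma cells at 37 °C. Signal increase normalized to DMSO (basal) and 10 uM staurosporine (100%); AC50 from Hill equation fits of qHTS concentration-response data.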

[18] = biological target: 3',5'-cyclic-AMP phosphodiesterase 4B (Homo sapiens) (UniProt Q07343); test: qHTS Assay for Inhibitors of PDE-IV (AID 607; active = well fitted activation curve with a large enough effect in the main read-out, with a control signal flat, not every such curve was filed as active)
Summary of the method: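 HEK293 ACTOne cells with CNG channel (1000/well), endogenous PDE4; membrane potential dye, compounds up to 22.9 uM final. Fluorescence Ex 535/Em 590; RO 20-1724 (100 uM final) as reference.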

[19] = NFAT Signaling Pathway (AID 444; active = well fitted curve in either direction with a large enough effect, not every such curve was filed as active;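 also: carbachol stimulus at about its EC50 of 1 µM final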); settings: Jurkat NFAT-bla M1, carbachol, beta-lactamase ratio, 5 h; at 7.69 µM (top of the series) unless noted
Summary of the method: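 Jurkat cells with NFAT-driven β-lactamase reporter and co-expressed M1 receptor, stimulated with carbachol (final 1 uM, ~EC50), compound titration, 5 h at 37 °C. CCF4 loaded 1 h at RT; 460/530 nm ratio gave %activity and AC50.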

[20] = Stat Signaling Pathway (AID 446; active = well fitted curve in either direction with a large enough effect, not every such curve was filed as active;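 also: ME-180 cervical cancer cells given 40 pM IL-6 alongside compound; SIE-controlled beta-lactamase reporter measured as 460/530 nm FRET emission ratio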)
Summary of the method: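 Normalization used AC90 stimulation (300 pM IL-6) and AC90 inhibition (125 nM pan-JAK inhibitor at 40 pM IL-6). The underlying signal is SIE-driven beta-lactamase in ME-180 cells after 5 h IL-6 exposure with compound.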

Sequence of Glucocorticoid receptor (Homo sapiens) (P04150 whole entry, looked up): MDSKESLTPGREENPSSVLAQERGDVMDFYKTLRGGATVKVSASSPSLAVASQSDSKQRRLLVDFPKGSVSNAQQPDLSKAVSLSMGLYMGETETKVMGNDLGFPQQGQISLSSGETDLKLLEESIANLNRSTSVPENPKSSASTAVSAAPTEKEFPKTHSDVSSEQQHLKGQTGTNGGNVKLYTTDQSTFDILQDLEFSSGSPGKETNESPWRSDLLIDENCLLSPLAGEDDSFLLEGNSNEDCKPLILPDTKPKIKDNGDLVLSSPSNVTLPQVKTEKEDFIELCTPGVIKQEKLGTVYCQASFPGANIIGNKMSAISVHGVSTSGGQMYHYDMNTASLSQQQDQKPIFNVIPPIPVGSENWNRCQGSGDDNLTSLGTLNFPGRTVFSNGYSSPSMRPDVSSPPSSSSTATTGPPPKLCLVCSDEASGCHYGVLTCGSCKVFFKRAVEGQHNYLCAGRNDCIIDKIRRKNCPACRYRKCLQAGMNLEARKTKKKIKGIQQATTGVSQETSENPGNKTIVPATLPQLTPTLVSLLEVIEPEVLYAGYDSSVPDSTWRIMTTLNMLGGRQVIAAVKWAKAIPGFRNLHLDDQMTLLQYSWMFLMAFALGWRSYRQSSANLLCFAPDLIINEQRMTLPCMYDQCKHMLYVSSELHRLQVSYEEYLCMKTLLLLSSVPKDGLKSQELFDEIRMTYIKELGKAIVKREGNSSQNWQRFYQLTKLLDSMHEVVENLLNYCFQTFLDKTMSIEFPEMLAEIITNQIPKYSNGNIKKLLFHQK
Sequence of Bile acid receptor (Homo sapiens) (Q96RI1 whole entry, looked up): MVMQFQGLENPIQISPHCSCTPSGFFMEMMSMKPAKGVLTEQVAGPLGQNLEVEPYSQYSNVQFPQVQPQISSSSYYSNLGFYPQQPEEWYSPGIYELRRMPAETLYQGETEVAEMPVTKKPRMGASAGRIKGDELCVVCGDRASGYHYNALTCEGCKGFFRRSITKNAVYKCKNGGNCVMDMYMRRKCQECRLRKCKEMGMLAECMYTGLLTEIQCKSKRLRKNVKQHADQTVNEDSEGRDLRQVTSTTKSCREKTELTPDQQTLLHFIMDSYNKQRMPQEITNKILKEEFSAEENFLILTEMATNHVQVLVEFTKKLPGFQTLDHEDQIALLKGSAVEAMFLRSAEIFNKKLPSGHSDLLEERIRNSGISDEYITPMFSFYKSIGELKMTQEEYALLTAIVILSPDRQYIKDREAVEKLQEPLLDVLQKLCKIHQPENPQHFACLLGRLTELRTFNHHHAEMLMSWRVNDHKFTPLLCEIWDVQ
Sequence of Cytochrome P450 1A2 (Homo sapiens) (P05177 whole entry, looked up): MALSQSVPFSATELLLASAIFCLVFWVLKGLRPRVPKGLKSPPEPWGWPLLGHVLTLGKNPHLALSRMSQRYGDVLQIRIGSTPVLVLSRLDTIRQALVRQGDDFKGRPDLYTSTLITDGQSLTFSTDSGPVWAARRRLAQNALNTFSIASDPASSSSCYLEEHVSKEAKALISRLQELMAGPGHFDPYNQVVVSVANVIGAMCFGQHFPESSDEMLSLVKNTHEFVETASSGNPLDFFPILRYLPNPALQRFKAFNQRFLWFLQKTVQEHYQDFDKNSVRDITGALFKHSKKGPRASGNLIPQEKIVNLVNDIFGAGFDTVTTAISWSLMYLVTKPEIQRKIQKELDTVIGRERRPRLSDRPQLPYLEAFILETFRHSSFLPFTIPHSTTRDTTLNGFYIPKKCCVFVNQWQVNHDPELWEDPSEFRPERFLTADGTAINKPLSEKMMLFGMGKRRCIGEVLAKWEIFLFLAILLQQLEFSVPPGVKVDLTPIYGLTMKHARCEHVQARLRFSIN
Sequence of Retinoic acid receptor RXR-alpha (Homo sapiens) (P19793 whole entry, looked up): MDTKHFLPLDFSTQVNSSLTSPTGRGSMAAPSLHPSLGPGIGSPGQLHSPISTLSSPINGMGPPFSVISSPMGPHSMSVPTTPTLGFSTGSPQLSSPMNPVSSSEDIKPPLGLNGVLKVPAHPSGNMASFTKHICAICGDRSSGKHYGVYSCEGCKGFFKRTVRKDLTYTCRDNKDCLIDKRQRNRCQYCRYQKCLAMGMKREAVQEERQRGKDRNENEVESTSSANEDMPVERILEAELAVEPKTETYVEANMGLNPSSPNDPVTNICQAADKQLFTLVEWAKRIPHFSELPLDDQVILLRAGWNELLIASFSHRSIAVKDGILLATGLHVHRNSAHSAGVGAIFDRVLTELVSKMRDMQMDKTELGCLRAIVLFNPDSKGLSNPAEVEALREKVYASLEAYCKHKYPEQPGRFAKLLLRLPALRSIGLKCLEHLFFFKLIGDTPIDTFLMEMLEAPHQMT
Sequence of DNA dC->dU-editing enzyme APOBEC-3G (Homo sapiens) (Q9HC16 whole entry, looked up): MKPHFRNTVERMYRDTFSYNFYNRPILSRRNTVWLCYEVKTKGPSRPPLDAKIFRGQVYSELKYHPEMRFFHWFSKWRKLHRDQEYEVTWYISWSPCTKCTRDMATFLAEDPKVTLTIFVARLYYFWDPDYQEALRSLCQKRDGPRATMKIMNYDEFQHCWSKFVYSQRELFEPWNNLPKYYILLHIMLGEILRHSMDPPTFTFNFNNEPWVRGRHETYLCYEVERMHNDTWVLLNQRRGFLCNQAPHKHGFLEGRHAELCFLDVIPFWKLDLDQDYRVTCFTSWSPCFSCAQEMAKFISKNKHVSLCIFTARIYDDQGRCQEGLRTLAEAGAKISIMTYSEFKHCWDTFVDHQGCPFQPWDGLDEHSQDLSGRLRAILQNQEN
Sequence of Cytochrome P450 2D6 (Homo sapiens) (P10635 whole entry, looked up): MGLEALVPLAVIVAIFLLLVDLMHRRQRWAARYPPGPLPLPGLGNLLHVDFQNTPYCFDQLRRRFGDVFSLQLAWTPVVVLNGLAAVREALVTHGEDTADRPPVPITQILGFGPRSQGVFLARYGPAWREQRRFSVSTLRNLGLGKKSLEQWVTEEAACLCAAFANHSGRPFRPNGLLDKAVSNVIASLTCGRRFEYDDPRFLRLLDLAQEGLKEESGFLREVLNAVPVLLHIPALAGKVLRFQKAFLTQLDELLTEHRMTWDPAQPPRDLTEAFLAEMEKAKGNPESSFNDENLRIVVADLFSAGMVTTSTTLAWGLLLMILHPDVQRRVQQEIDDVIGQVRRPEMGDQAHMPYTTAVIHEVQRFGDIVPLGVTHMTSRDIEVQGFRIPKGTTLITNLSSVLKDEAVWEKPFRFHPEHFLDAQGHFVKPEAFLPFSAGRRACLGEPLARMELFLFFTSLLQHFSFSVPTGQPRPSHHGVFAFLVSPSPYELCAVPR
Sequence of 3',5'-cyclic-AMP phosphodiesterase 4B (Homo sapiens) (Q07343 whole entry, looked up): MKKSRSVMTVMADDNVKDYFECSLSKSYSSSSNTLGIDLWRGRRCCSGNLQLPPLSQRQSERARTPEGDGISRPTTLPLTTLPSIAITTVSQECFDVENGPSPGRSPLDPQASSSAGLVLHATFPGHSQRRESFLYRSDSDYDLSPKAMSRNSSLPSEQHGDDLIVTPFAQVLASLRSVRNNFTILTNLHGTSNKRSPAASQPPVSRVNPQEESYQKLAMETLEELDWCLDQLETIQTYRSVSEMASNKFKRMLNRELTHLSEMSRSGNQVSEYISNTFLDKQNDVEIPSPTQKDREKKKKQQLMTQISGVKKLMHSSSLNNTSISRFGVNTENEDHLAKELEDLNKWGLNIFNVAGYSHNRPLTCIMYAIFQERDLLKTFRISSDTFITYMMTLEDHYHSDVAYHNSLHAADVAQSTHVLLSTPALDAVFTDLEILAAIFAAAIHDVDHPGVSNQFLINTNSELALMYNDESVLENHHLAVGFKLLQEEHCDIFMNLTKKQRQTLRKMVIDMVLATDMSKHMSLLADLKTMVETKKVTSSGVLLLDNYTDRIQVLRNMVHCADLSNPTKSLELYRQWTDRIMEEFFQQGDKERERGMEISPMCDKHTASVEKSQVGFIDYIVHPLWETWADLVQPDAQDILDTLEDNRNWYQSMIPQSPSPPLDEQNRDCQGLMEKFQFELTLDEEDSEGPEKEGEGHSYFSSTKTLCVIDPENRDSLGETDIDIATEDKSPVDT

O[C@@H]([C@H](O)[C@@H](O)CBr)[C@@H](O)CBr
activity change, negative = cytotoxicity [1]: 2.79%

O=c1cc(-c2cccc(O)c2)oc2c(O)c(O)ccc12
Potency [2]: 0.1 µM (active) | Potency [3]: > 46 µM | Potency [4]: inactive | outcome [5]: inactive

Cc1cccc(O)c1
max response [6]: -27.1% and -3.41%

O=S(=O)(O)c1ccccc1
activity change, negative = cytotoxicity [1]: -1.46% | Potency [7]: inactive | Potency [8]: inactive | Potency [9]: inactive | Potency [10]: inactive | outcome [11]: inactive

O=C1CCc2ccccc2O1
Potency [8]: inactive | Potency [10]: inactive | max response [6]: 0.0036%

CCCCCCCCCCCCC[N+](C)(C)Cc1ccccc1
Potency [12]: inactive | Potency [13]: inactive

COc1cc(/C=C/C(=O)N2CCC=CC2=O)cc(OC)c1OC
Potency [12]: inactive | Potency [13]: inactive

N[C@@H](C(=O)N[C@@H]1C(=O)N2C(C(=O)O)=C(Cl)CC[C@H]12)c1ccccc1
max response [14]: 3.49%

CCC(C)CCCCC(=O)NC(CCN)C(=O)NC(C(=O)NC(CCN)C(=O)NC1CCNC(=O)C(C(C)O)NC(=O)C(CCN)NC(=O)C(CCN)NC(=O)C(CC(C)C)NC(=O)C(Cc2ccccc2)NC(=O)C(CCN)NC1=O)C(C)O (configuration not stated) ({Octanoyl(6-Me)}-[Dab]T[Dab][Dab][Dab]FL[Dab][Dab]T; lactam 4-C; configuration not given here)
Potency [12]: inactive | Potency [13]: inactive

c1ccc2scnc2c1
Potency [15]: inactive | Potency [16]: inactive

N=C(N)c1ccc(OCCCOc2ccc(C(=N)N)cc2Br)c(Br)c1
Potency [14]: 7.08 µM (active)

O=C(O)c1ccccc1C(c1ccc(O)cc1)c1ccc(O)cc1
outcome [17]: inactive | Potency [7]: inactive

COc1c2ccoc2cc2oc(=O)ccc12
Potency [2]: 0.0158 µM (active) | Potency [3]: > 46 µM | Potency [18]: inactive | outcome [17]: inactive | Potency [12]: inactive | Potency [13]: inactive | Potency [15]: inactive | Potency [8]: inactive | outcome [5]: inactive | max response [6]: 23.4%

S=C1NC=NC2N=CNC12 (configuration not stated)
Potency [12]: 3.16 µM (active) | Potency [13]: 3.16 µM (active) | Potency [10]: inactive | Potency [16]: 42.2 µM (active)

Cc1ccc(N)c([N+](=O)[O-])c1
activity change, negative = cytotoxicity [1]: 4.17% | Potency [8]: inactive

CC(=O)OC/C=C(\C)CCC=C(C)C
outcome [17]: inactive | Potency [9]: inactive | Potency [10]: inactive

CCCCOCCO
Potency [9]: inactive | outcome [11]: inactive | Potency [16]: inactive

CN1CC[C@H](CN2c3ccccc3Sc3ccccc32)C1
Potency [2]: 5.01 µM (active) | activity change, negative = inhibition [19]: -75.3% (active) | outcome [20]: inactive | Potency [18]: inactive | Potency [4]: 0.126 µM (active) | Potency [14]: 18.7 µM (active)

O=C1c2ccccc2C(=O)C1c1ccc2ccccc2n1
activity change, negative = inhibition [19]: 21.8% [at 17.2 µM] | outcome [20]: inactive | Potency [3]: > 20.6 µM | outcome [17]: inactive | Potency [15]: inactive | Potency [7]: inactive | Potency [9]: 39.8 µM (active)

CCC(O)OC(O)CC (configuration not stated)
Potency [15]: inactive | Potency [9]: inactive | Potency [10]: inactive | Potency [16]: inactive

CC1=CC(C)(C)Nc2ccccc21
outcome [17]: inactive | Potency [15]: inactive | Potency [8]: inactive | max response [6]: 7.64% and -0.906% | Potency [16]: inactive

CN(C)CCCCCCN(C)C
outcome [11]: inactive
